Sampled rows, rich in hits. Any-hit rate of the full collection: about 1.5%.
ABCB6 inh MLPCN: human ABCB6 transporter inhibition; actives 0.19% (n = 360,000); fluorescence ratio to DMSO, % at 10 µM; Q9NP58; K562-ABCB6 porphyrin accumulation, flow cytometry, 1 h; active compounds read low;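 active = fluorescence ratio to DMSO below 75%, the collection mean minus 3 SD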;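 also: signal is porphyrin accumulated inside mitochondria; 100% equals median channel fluorescence of DMSO control wells; lower ratio means ABCB6 inhibition with less porphyrin fluorescence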
DAGLB inh: blocks human DAGLB lipase activity. Q8NCG7. HEK293T DAGLB membrane lysate, EnzChek fluorogenic substrate. inhibition, % at 5.17 µM. actives 0.059% (n = 340,000). AID 504411; in the data active = inhibition above about 34%;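 also: 0% = enzyme with vehicle and 100% = wells lacking enzyme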
iPSC survival up: enhancers of human iPSC single-cell survival. hiPSC single-cell survival, ATPlite luminescence; 100% = ROCK inhibitor wells, 0% = DMSO. survival enhancement, % at 20 µM. actives 0.044% (n = 360,000). AID 602274; in the data active = survival enhancement above about 18%;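 also: cells exposed to compounds for 16 hours before the ATP read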
TMEM16A act: activates or potentiates the mouse TMEM16A chloride channel; Q8BHY3; B-score at 10 µM; actives 0.3% (n = 340,000); HEK293 TMEM16A/YFP-H148Q/I152L, iodide quench fluorescence; active compounds read low;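 active = fluorescence-ratio B-score plate-corrected deviation score at least 3 library SD below zero, with starting fluorescence score within 5 deviations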;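 also: channel opened by trigger with iodide after compound preincubation; score built on the fluorescence ratio of max minus min over baseline; more negative score means more quench and so TMEM16A activation or potentiation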
Target sequence (Q8BHY3 whole entry, looked up): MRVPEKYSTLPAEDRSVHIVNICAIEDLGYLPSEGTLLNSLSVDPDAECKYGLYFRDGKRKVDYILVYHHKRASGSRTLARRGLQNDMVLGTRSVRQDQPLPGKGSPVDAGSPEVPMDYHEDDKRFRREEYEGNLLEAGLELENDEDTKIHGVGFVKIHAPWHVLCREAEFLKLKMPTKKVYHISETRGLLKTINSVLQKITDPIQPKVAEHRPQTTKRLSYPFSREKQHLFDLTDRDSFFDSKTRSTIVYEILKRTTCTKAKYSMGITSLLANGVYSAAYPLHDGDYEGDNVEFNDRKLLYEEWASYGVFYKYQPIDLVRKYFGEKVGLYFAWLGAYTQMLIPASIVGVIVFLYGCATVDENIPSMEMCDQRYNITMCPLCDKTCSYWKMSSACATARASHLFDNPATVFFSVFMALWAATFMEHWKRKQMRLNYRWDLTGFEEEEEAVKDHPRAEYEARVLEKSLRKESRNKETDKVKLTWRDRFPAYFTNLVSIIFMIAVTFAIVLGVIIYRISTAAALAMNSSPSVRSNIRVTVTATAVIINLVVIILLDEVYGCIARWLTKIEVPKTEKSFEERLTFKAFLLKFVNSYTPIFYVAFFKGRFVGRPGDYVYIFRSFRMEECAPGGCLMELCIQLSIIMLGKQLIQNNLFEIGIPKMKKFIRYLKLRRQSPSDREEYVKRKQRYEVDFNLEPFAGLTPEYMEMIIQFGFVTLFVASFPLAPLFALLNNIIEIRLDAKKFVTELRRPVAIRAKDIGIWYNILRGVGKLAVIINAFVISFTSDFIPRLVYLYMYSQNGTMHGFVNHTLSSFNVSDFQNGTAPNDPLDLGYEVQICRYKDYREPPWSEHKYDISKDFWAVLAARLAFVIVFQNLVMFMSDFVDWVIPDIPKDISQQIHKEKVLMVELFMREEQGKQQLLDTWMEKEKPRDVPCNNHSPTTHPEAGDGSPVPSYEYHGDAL
ANO1 block: blocks the mouse calcium-activated chloride channel TMEM16A | actives 1.2% (n = 310,000) | Q8BHY3 | HEK293 TMEM16A/YFP iodide influx fluorescence, ionomycin | normalized B-score (activity score, 25-100; higher = stronger inhibition) at 10 µM;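 active = ratio plate-corrected score three or more library SD toward inhibition, starting fluorescence score within five deviations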;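 also: score derived from kinetic fluorescence span divided by baseline fluorescence per well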
The depositor's hits bear a star; i = inactive; . = no result shown.

SMILES	ABCB6 inh MLPCN	DAGLB inh	iPSC survival up	TMEM16A act	ANO1 block
O=C(CCc1nc(-c2ccccc2F)no1)Nc1ccc(Oc2ccccc2)cc1	90	-9	0	i	100*
Cc1cc(Cl)c(S(=O)(=O)N2CCN(c3ccc(F)cc3)CC2)cc1OCC(=O)NC1CCCCC1	94	0	3	i	25*
Cc1cccc(NC(=S)N(Cc2ccc(Br)cc2)Cc2ccc(C(=O)O)cc2)c1	91	3	1	i	i
Cn1c(=O)c(/C=C/c2ccc(F)cc2)nc2ccccc21	100	-5	0	-7*	.
COc1cc2c(cc1OC)CN(C(=O)COc1ccccc1[N+](=O)[O-])CC2	97	3	0	i	100*
FC(F)(F)c1cnc(N2CCN(C(=S)NCc3ccccc3)CC2)c(Cl)c1	98	-8	0	i	i
O=C(NC1CCN(C(=O)Nc2ccc(F)cc2)CC1)c1ccc(F)cc1	95	0	-1	-5.2*	i
Fc1ccccc1C1c2cccn2CCN1C(=S)Nc1ccc(Br)cc1 (stereo unspecified)	103	-8	0	-4.6*	i
CNC[C@H](Cc1ccccc1)NC[C@@H](Cc1cccc2ccccc12)NCCc1ccc(C)cc1	100	-13	-2	i	100*
O=c1[nH]c(-[n+]2ccc3ccccc3c2)c(/C=N/N=C(\[O-])c2ccccc2)s1	111	4	1	-12*	i
COc1ccccc1CCC(=O)Nc1ccc2c(c1)c(=O)n(C)n2Cc1cccc(C(F)(F)F)c1	99	.	1	.	.
Clc1ccccc1OCc1nnc(-c2ccccc2Br)o1	85	-13	-2	i	i
COC(=O)C1CCCCN1C(=O)c1cc(COc2cccc3cnccc23)on1 (stereo unspecified)	85	-2	0	i	25*
CC1=NOC(=O)/C1=C\c1ccc(-c2ccc(Cl)cc2Cl)o1	102	27	-3	-6.6*	.
Cc1ccc(S(=O)(=O)N2[C@@H](c3ccccc3)C(C(=O)O)=CC[C@H]2c2ccc(Cl)c(Cl)c2)cc1	103	2	0	i	100*
Cc1cc(N2CCOCC2)n2ncc(-c3ccccc3Cl)c2n1	101	-3	0	i	i
O=C1c2cccc(OCc3ccc(F)cc3)c2CCN1Cc1ccc(F)cc1	86	-12	-2	i	25*
Cc1cc(C(=O)CSc2nnc(-c3cccc(F)c3)n2N)c(C)n1Cc1ccc2c(c1)OCO2	83	-1	-1	i	100*
Cc1[nH]c2ccccc2c1C(=O)C(C)OC(=O)C1CCC1 (stereo unspecified)	105	-3	0	i	i
COCCNC(=O)C1CCCN(C(=O)c2ccc(C(F)(F)F)nc2C)CC1 (stereo unspecified)	98	.	-1	.	.
CCOc1ccccc1NC(=O)COC(=O)C1CC(=O)N(c2c(C)cccc2C)C1 (stereo unspecified)	97	0	0	i	i
Cc1ccccc1SCC(=O)Nc1cc(C(F)(F)F)ccc1N1CCOCC1	100	-11	0	i	100*
CC(C)=CCC/C(C)=C/CC/C(C)=C/COc1ccc2ccc(=O)oc2c1	95	-2	0	i	.
NC(=O)c1cc(S(=O)(=O)NCc2ccc(F)cc2)cs1	83	1	0	-14*	i
Cc1ccc2c(c1)c1c(n2CCc2ccc(C)nc2)CCN(C)C1	89	-2	0	i	.
SMILES	ABCB6 inh MLPCN	DAGLB inh	iPSC survival up	TMEM16A act	ANO1 block
CCCCC(CC)C(=O)Nc1ncc([N+](=O)[O-])s1 (stereo unspecified)	95	0	0	i	100*
Cc1ccc(S(=O)(=O)N2[C@@H](c3ccc(F)cc3)C(C(=O)O)=CC[C@H]2c2ccc(C(C)C)cc2)cc1	100	7	-1	i	100*
Cc1ccc(NC(=S)NNC(=O)c2ccccc2O)c(C)c1	99	7	-1	i	100*
Cc1ccc(CCNC(=O)CCS(=O)(=O)c2ccc(Br)cc2)cc1	94	1	0	i	i
O=C(Nc1ccccc1C(=O)N/N=C/c1ccco1)c1ccccc1Cl	94	-3	-1	i	100*
COc1cccc(-c2cnc(C(O)c3cc(Cl)cc(Cl)c3)[nH]2)c1 (stereo unspecified)	100	.	0	.	.
O=C(NCC1CCCO1)NC1(C(F)(F)F)Oc2ccccc2O1 (stereo unspecified)	99	-1	-3	i	i
O=C(c1ccc(S(=O)(=O)Cc2cc(F)ccc2F)c([N+](=O)[O-])c1)N1CCOCC1	80	-14	-4	.	.
CN(Cc1ccc(C(F)(F)F)cc1)C(=O)[C@H]1O[C@@H](n2ccc(=O)[nH]c2=O)[C@H](O)[C@@H]1O	97	.	1	.	.
CC(C)C(=O)Nc1c(-c2ccccc2Cl)c(=O)c2ccccc2n1C	110	-3	0	i	i
Cc1nnc2n(-c3ccccc3)c(=O)c3c4c(sc3n12)COC(C(C)C)C4 (stereo unspecified)	125	-1	5	i	i
CC(CC(=O)Nc1ccc(Cl)c([N+](=O)[O-])c1)c1ccccc1 (stereo unspecified)	91	0	2	i	100*
COc1ccc(NC(=O)C[C@H]2C(=O)N(CCc3ccccc3)C[C@@H]2c2ccc(OC)cc2)cc1	98	-4	5	.	.
Cc1cc(NC2CCCCC2)nc(NCc2ccccc2)n1	94	0	-4	i	100*
Cc1nc2ccccc2c2oc(C(=O)NCC3COc4ccccc4O3)cc12 (stereo unspecified)	98	-2	0	i	25*
CC(C)COc1ccc(CSCCNC(=S)Nc2ccccc2)cc1	99	-8	-6	i	100*
O=C(Nc1ccccn1)c1cccnc1	102	0	0	i	i
CN(C(=O)/C(N=Nc1cccc(C(F)(F)F)c1)=C(\O)C(F)(F)F)c1ccccc1	97	1	0	i	100*
O=C(NCc1ccccc1)C(=O)Nc1nc(C23CC4CC(CC(C4)C2)C3)cs1	97	1	-1	i	i
CCOc1ccc(NC(=O)c2cccc(S(=O)(=O)NCc3cccnc3)c2)cc1	94	-2	2	.	.
COc1ccc2nc3n(c(=O)c2c1)-c1ncccc1C(=O)NC3C (stereo unspecified)	102	2	-2	.	.
COCc1c(C#N)c(NCc2cc(OC)c(OC)c(OC)c2)nc(C)c1[N+](=O)[O-]	95	-7	0	i	25*
COC(=O)Cn1c(CN2CCC(Cc3ccccc3)CC2)nc2c1c(=O)n(C)c(=O)n2C	96	6	2	i	25*
CS(=O)(=O)N(Cc1cc2ccccc2[nH]c1=O)C1CCCCC1	92	1	27*	i	i
